Measurements: PubChem BioAssay (NCI)
About 79,000 compounds went through this panel and 15% of them were active in at least one assay; those are over-represented in the sample as a whole. The source made the active and inactive calls. No stated cut-off is given here; in the data, active means growth inhibition above about 70%; inactive means the rest.

Assay: NCI Yeast Anticancer Drug Screen. Data for the mgt1 strain (AID 153)
Details: S. cerevisiae mgt1 mutant growth inhibition; at 33.0 µM; stronger effect = higher value
In short: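 Measured: inhibition of mgt1 yeast growth by compound, normalized to vehicle-treated cultures.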

Q: For `CCOP(=O)(OCC)C(Cc1ccccc1)N=C(c1ccccc1)c1ccccc1` (centres undefined), which growth inhibition is on record?
A: The growth inhibition was 86% (active).

Q: Which growth inhibition does the source give for `CCc1ncnc2cc(OCC3CO3)c(OC)cc12` (centres undefined) here?
A: The growth inhibition was 22% (inactive).

Q: For `CCOC(=O)[C@H]1Nc2ccccc2C2c3ccccc3CC21` (some centres undefined), which growth inhibition is on record?
A: The growth inhibition was 64% (inactive).

Q: For `O=CNc1ccc2c(c1)C(=O)c1ccccc1-2`, which growth inhibition is on record?
A: The growth inhibition was 47% (inactive).

Q: With `CCOc1ccc2c(c1)c(CC(=O)O)cn2C` as the compound, how does the growth inhibition read?
A: The growth inhibition was 18% (inactive).

Q: Which growth inhibition does the source give for `OC1CSCCCSCCSCCCSC1` here?
A: The growth inhibition was -9% (inactive).

Q: With `N#Cc1c(N)[nH]c2ccc(Sc3ccccc3)cc12` as the compound, how does the growth inhibition read?
A: The growth inhibition was 96% (active).

Q: With `Cc1ccc(-c2ccc(Nc3c4ccccc4nc4ccccc34)cc2)cn1` as the compound, how does the growth inhibition read?
A: The growth inhibition was 83% (active).

Q: Which growth inhibition does the source give for `c1ccc2c(c1)NC(NC1Nc3ccccc3N1)N2` here?
A: Its growth inhibition is 0% (inactive).

Q: Which growth inhibition does the source give for `OC(COc1cccc2ccccc12)CN1CCOCC1` (centres undefined) here?
A: The growth inhibition was 52% (inactive).

Q: With `CCC/C(Cl)=N\OC(=O)Nc1ccc(Br)cc1` as the compound, how does the growth inhibition read?
A: The growth inhibition was 98% (active).

Q: For `COc1ccc(/C=C2\SC(=S)N(/C=C/c3nc4ccccc4[nH]c3=O)C2=O)cc1OC`, which growth inhibition is on record?
A: The growth inhibition was 76% (active).

Q: For `O=C(NNc1ccnc2cc(Cl)ccc12)/C(=C\c1ccccc1Cl)NC(=O)c1ccccc1`, which growth inhibition is on record?
A: The growth inhibition was 61% (inactive).

Q: For `CSC1=NNC(SC)=NN1`, which growth inhibition is on record?
A: The growth inhibition was 83% (active).

Q: For `Cc1c(C2=C(Br)C(=O)N(C)C2=O)c(=O)n(C)c(=O)n1C`, which growth inhibition is on record?
A: The growth inhibition was 23% (inactive).

Q: With `NCCNc1ccc(NCCN)c2c1C(=O)c1c(O)ccc(O)c1C2=O` as the compound, how does the growth inhibition read?
A: The growth inhibition was 86% (active).

Q: For `Cn1c(=O)c(-c2ccccc2)c(N=[N+]=[N-])c2ccccc21`, which growth inhibition is on record?
A: The growth inhibition was 94% (active).

Q: Which growth inhibition does the source give for `CCCCCCCCCCCCCCCCCCOCC(O)COP(=O)(O)OCC1OC(n2cc(F)c(=O)[nH]c2=O)CC1O` (centres undefined) here?
A: Its growth inhibition is 98% (active).

Q: With `CCS(=O)(=O)c1ccc(/C=C/C=N/NC(=S)NCC(C)C)cc1` as the compound, how does the growth inhibition read?
A: Its growth inhibition is 5% (inactive).

Q: For `CCC(=O)Oc1c(Cl)cc(Cl)c2ccccc12`, which growth inhibition is on record?
A: The growth inhibition was 3% (inactive).

Q: With `COc1cc2c3c(cccc3c1)C(=O)N(CCN(C)C)C2=O` as the compound, how does the growth inhibition read?
A: Its growth inhibition is -23% (inactive).

Q: For `CN(C)c1ccc(C(C#N)=C(C#N)C#N)cc1`, which growth inhibition is on record?
A: Its growth inhibition is -4% (inactive).

Q: For `O=C(CCCN1CCC2(CC1)CC(=O)N(N1CCCCCC1)C2=O)c1ccc(F)cc1`, which growth inhibition is on record?
A: Its growth inhibition is 75% (active).

Q: For `O=C1C2C(C(=O)N1c1ccc(OCc3ccccc3)cc1)C1c3ccccc3C2C2CCCCN21` (centres undefined), which growth inhibition is on record?
A: Its growth inhibition is 2% (inactive).

Q: Which growth inhibition does the source give for `CCN(CC)CCC(=O)c1ccc(Oc2ccc(F)cc2)cc1` here?
A: Its growth inhibition is 92% (active).

Q: With `O=Nc1c(NO)ccc2nn(-c3ccccc3)nc12` as the compound, how does the growth inhibition read?
A: Its growth inhibition is 98% (active).

Q: For `CC(=O)SCCC[Si](C)(C)CCCSC(C)=O`, which growth inhibition is on record?
A: The growth inhibition was 7% (inactive).

Q: Which growth inhibition does the source give for `O=C(O)C1CCCCC1c1c2ccc(=O)c(O)c-2oc2c(O)c(O)ccc12` (centres undefined) here?
A: The growth inhibition was 53% (inactive).

Q: Which growth inhibition does the source give for `Cc1ccc(NN(NC(=O)OC(C)C)C(=O)OC(C)C)cc1` here?
A: The growth inhibition was 14% (inactive).

Q: For `O=C1c2ccccc2C(=O)c2cc(CBr)ccc21`, which growth inhibition is on record?
A: The growth inhibition was 21% (inactive).

Q: For `Cc1c(C(Cc2ccccc2N(C)C(=O)/C=C\C(=O)O)c2c[nH]c3ccccc23)c2ccccc2n1C` (centres undefined), which growth inhibition is on record?
A: The growth inhibition was 5% (inactive).

Q: For `CC(C)/C(Cl)=N\OC(=O)Nc1ccc(F)cc1`, which growth inhibition is on record?
A: Its growth inhibition is 78% (active).

Q: For `O=C1OC(=O)C2CCCC3CCCC1C32` (centres undefined), which growth inhibition is on record?
A: The growth inhibition was 87% (active).

Q: Which growth inhibition does the source give for `CCOC(=O)C(NC(=O)c1ccccc1)(N1CCN(c2cc3c(cc2F)c(=O)c(C(=O)O)cn3C2CC2)CC1)C(F)(F)F` (centres undefined) here?
A: The growth inhibition was 1% (inactive).

Q: For `COc1ccc(NC(=S)N/N=C(\c2ccccc2)c2ccccn2)cc1`, which growth inhibition is on record?
A: The growth inhibition was 52% (inactive).

Q: Which growth inhibition does the source give for `C=CCC1=C(C)C(OC(=O)/C=C/c2ccccc2)CC1=O` (centres undefined) here?
A: Its growth inhibition is 2% (inactive).

Q: With `NNc1c(F)c(F)cc(F)c1F` as the compound, how does the growth inhibition read?
A: The growth inhibition was -6% (inactive).

Q: For `COP(=O)(OC)/C(=C\C1=CN(C(c2ccccc2)(c2ccccc2)c2ccccc2)CN1)NC=O`, which growth inhibition is on record?
A: Its growth inhibition is 67% (inactive).

Q: For `COC(=O)c1cc(-c2ccc(C)cc2)[nH]c(=O)c1C#N`, which growth inhibition is on record?
A: The growth inhibition was -1% (inactive).
